Screening data: PubChem, National Center for Advancing Translational Sciences (NCATS)
p53 reactivator: re-activators of mutant p53 | AID 504706 | H1299 p53-A138V BP100-luciferase reporter, luminescence, 24 h | Potency, µM (titrated, usually from 92.2 µM), without a hit: at the highest dose activity change, positive = activation, usual class: activators | 320,000 compounds, 0.063% hits; also: potency is read from the fitted curve at half-maximal effect; % of control where 0% means no effect; nearly all actives have a fitted effect of over 45% in size
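H1299 (p53-null), stable ts p53-A138V + BP100-Luc; 1000 cells/well, Opti-MEM/10% FBS; cpd 4 pt, 1:5; 24 h, 37 deg C, 5% CO2; detection reagent 10 min RT; luminescence.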
MmCpn inh: blocks the Methanococcus maripaludis chaperonin Mm-Cpn; AID 504842; 330,000 compounds, 0.031% hits; Potency, µM (highest dose often 76.9 µM), for the others: top-dose activity, negative = inhibition, hits mostly inhibitors; purified Mm-Cpn ATPase, ADP Transcreener TR-FRET; also: potency is read from the fitted curve at half-maximal effect; % is scaled to controls: 0 for no effect and ±100 for the full control effect; nearly all actives have a fitted effect of over 80% in size
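Compound-treated chaperonin, 25 nM final, turns over 10 uM ATP at 37°C for 30 min following a 10 min preincubation; ADP generated competes with ADP-d2 for Eu-cryptate antibody, lowering FRET.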
KCNH2 WT inh: blocks the wildtype human KCNH2 potassium channel. 340,000 compounds, 0.37% hits. U2OS, BacMam KCNH2, thallium flux FluxOr; hits give low values. Q12809. AID 720551. activity change, % at 1.84 µM;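 active = maximum activity change below -70%; inconclusive = maximum activity change between -70% and -50%; inactive = maximum activity change above -50%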; also: % is scaled to controls: 0 for no effect and ±100 for the full control effect
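U2OS cells were transduced with wild-type KCNH2 virus (2.03 x 10^8 / mL) for 4 h at room temperature, then cultured overnight at 37 C. Thallium flux was read with FluxOr dye. Rate constants were normalized to DMSO controls.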
S-ASM inh: human S-ASM enzyme inhibition; AID 504937; P17405; Potency, µM (top dose mostly 57.5 µM), without a hit: at the top dose activity change, negative = inhibition, most hits filed as inhibitors; 340,000 compounds, 0.006% hits; placental ASM, HMU-PC fluorogenic substrate, 60 min; also: potency is read from the fitted curve at half-maximal effect
Target sequence (P17405 47-631 limits assumed): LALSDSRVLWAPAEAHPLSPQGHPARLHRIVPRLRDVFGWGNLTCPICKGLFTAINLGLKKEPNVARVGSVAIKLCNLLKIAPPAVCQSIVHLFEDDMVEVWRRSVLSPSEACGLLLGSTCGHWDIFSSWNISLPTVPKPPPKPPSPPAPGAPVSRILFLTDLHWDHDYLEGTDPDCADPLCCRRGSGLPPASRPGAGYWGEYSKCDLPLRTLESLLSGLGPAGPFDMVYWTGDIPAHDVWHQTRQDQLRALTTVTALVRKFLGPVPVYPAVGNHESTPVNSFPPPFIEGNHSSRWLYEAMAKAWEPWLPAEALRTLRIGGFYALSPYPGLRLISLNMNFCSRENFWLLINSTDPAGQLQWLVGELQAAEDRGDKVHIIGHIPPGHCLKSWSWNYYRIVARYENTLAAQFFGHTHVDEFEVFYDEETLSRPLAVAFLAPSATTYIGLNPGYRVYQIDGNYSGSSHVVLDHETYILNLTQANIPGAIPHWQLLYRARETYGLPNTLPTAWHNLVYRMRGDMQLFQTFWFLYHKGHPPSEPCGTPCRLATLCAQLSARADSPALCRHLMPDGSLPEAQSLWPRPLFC
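qHTS format. ASM enzyme prepared from human placenta hydrolyses the fluorogenic substrate HMU-PC0 (9 uM final) over 60 min at 37 °C after a 10 min compound preincubation.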
uPA generation: inhibitors of cell surface uPA generation; Potency, µM (top dose mostly 38.3 µM), without a hit: top-dose activity change, negative = inhibition, usual class: inhibitors; 330,000 compounds, 0.31% hits; AID 540303; cell surface uPA generation assay, qHTS; active = well fitted inhibition curve with a large enough effect; inconclusive = small, poorly fitted or top-dose-only effect; inactive = no such curve, though single readings can be large or run the other way; tested in mouse RAW 264.7 cells; also: potency is read from the fitted curve at half-maximal effect; % is scaled to controls: 0 for no effect and ±100 for the full control effect; nearly all actives have a fitted effect of over 55% in size
KCNH2 3.1 block: KCNH2 3.1 (human) potassium channel inhibition | 340,000 compounds, 0.95% hits | activity change, % (tested at about 1.8 µM) | U2OS KCNH2 3.1, thallium flux FluxOr; hits give low values;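 active = maximum activity change below -70%; inconclusive = maximum activity change from -70% to -50%; inactive = maximum activity change above -50%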;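 also: thallium influx rate constant from kinetic fluorescence after stimulation buffer; % is scaled to controls: 0 for no effect and ±100 for the full control effect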
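FluxOr-based Tl+ influx in U2OS cells transduced with KCNH2 3.1 virus; rate constants normalized to DMSO controls.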
* marks the source's active call; other numbers are inactive results; ? = inconclusive; . = no result shown. This is a sample that favours compounds with a hit; in the whole collection about 1.4% have one here. Unless noted, calls follow the shape of the dose curve; as a rule, active = well fitted curve in the direction sought with a large enough effect; inconclusive = small, poorly fitted or top-dose-only effect, or another doubt; inactive = no such curve, though single readings can be large; an effect the other way counts as inactive or inconclusive.

SMILES	p53 reactivator	MmCpn inh	KCNH2 WT inh	S-ASM inh	uPA generation	KCNH2 3.1 block
CCN(CCCC(=O)c1ccc(F)cc1)CCc1ccccc1	-61.2%	-0.3%	?	2.7%	-2.7%	-90.1*
Clc1ccccc1OCCN1CCC(Cc2ccccc2)CC1	-0.4%	-0.1%	16.5	3.0%	-13.9%	-23.6
N#Cc1cccc(-c2csc(N3CCC(C(N)=O)CC3)n2)c1	.	-2.3%	.	.	.	.
O=C(Cc1ccc(S(=O)(=O)N2CCOCC2)s1)N(Cc1ccccc1)c1ccccc1	-6.3%	1.4%	-4.9	-0.8%	0.7%	-12.7
CCOc1ccc(N(CC(=O)Nc2ccc(C)cc2)S(=O)(=O)c2c(C)noc2C)cc1	-12.6%	0.3%	5.6	-10.4%	?	8.8
COC(=O)CCC(=O)OC1(C)C(=O)C=C2C=C(C3CC3)N(CCCOC(C)C)C=C2C1=O (stereo not given)	-1.6%	0.3%	-11.7	25.5%	-4.1%	-86.0*
CC(=O)Nc1cc(C(=O)OCC(=O)c2ccc(C)cc2)ccc1C	28.2µM*	0.7%	0.3	1.2%	-5.4%	-13.7
O=C(c1cccc(-c2ccc(O)cc2)c1)N1CCN(c2ccc(F)cc2)CC1	-1.3%	-3.6%	6.6	3.4%	-1.2%	-36.7
COc1ccc(-c2c(-c3ccc4c(c3)OCO4)c3ccccc3n2C)cc1	.	.	-3.8	3.6%	-20.6%	-8.9
CNCC(O)CN(c1ccccc1)c1ccccc1 (stereo not given)	-5.9%	0.7%	5.4	-1.8%	3.3%	-81.3*
N#Cc1ccc(CN2CCN(CC(=O)NCCc3ccc(Cl)cc3Cl)CC2)cc1	-2.6%	1.2%	-78.6*	0.8%	-7.3%	-80.2*
O=C(CCNS(=O)(=O)c1ccc(Br)cc1)NC1CCC(O)CC1 (stereo not given)	-5.2%	0.7%	-3.3	-0.6%	-5.0%	1.8
Nc1ccc(CSc2ccc(Cl)cc2)c(Cl)c1	.	.	12.3	-2.2%	-3.7%	-101.6*
Cc1c(Cl)cccc1Nc1nc(N)nc(CN2CCc3ccccc3C2)n1	0.8%	0.0%	33.2	0.8%	-2.8%	-22.3
Cc1cc(C)n(S(=O)(=O)/C=C/c2ccccc2)n1	13.9%	-0.8%	-87.5*	-5.6%	.	-9.2
Oc1c(C(c2ccccc2Cl)N2CCCC2)ccc2cccnc12 (stereo not given)	6.2%	0.9%	-3.6	2.2%	7.94µM*	6.9
NC(=O)C1CCN(c2nc(-c3cccc4sc5ccccc5c34)cs2)CC1	.	-4.0%	.	.	.	.
O=C(CN1CCCC1)NCc1ccccc1	.	-0.7%	-22.8	-0.9%	-3.8%	17.6
O=C(c1ccc2c(c1)OCO2)C1CCCN(Cc2ccc3cccc(F)c3n2)C1 (stereo not given)	-5.9%	0.0%	-25.0	-0.9%	-1.6%	-100.8*
CC1=NN(c2ccc(C(=O)OC(C)C)cc2)C(=O)/C1=C\C=C\c1ccco1	?	1.7%	-201.6*	-15.8%	-3.6%	-194.1*
Cn1nnnc1Sc1ncnc2scc(-c3cc4ccccc4o3)c12	-41.8%	39.8µM*	.	-4.0%	?	.
N=C(N)SCc1ccc(Cl)cc1Cl	-15.8%	?	4.2	-0.9%	?	7.2
C[C@@H]1CN([C@H](C)CO)C(=O)c2cc(Br)cnc2O[C@H]1CN(C)Cc1cccnc1	.	.	16.2	.	.	-8.0
Cc1ccc(OC(C)C(=O)Nc2ccc(Cl)cn2)c([N+](=O)[O-])n1 (stereo not given)	5.8%	1.4%	-4.5	0.5%	-0.2%	2.0
Cc1ccc(Nc2nc(N)nc(CN3CCc4ccccc4C3)n2)cc1	-4.7%	-3.8%	-11.8	5.2%	-3.1%	-78.6*
O=C(/C=C/c1ccccc1)COC(=O)c1ccccc1	.	.	-1.3	3.4%	-7.7%	-8.9
O=C1[C@H](Cc2ccccc2)NCC=CC[C@@H](c2ccc(Cl)cc2)N1Cc1ccccc1	.	.	-0.3	-12.1%	-1.3%	-32.9
